# Measured values reported in PubChem BioAssay AID2313 (Broad Institute, 2010).
# About 460 (2.1%) of roughly 22,000 compounds were called active. Roughly 2% stayed inconclusive and do not appear here. This is one part of a sample in which actives are shown more often than they occur.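 The calls were made as follows: active = mean inhibition across valid replicates above about 65% (limit read from the data); inconclusive = mean under the limit, yet half or more replicates past it; inactive = the rest.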
# Assay: Hedgehog pathway signaling inhibitors, primary screen, luminescence, Shh-LIGHT2 cells, Gli-luciferase (AID 2313);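 also: pathway switched on by Shh-conditioned medium diluted 1 in 25 in low serum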
# Details: Shh-LIGHT2 Gli-luciferase reporter, 30 h; stronger effect = higher value
row,SMILES,inhibition
1,CCOC(=O)c1nnn2c1nc(N1CCN(c3ccccc3)CC1)c1ccccc12,37.6% (inactive)
2,COc1ccc(CCN=C2SCC(=O)N2Cc2ccccc2)cc1OC,13.3% (inactive)
3,O=C(c1ccccc1)c1cnn(-c2ccc(Cl)cc2)n1,79.3% (active)
4,C[C@@H]1CN([C@H](C)CO)C(=O)c2cccc(NS(=O)(=O)c3ccc(Cl)cc3)c2O[C@H]1CN(C)C(=O)NC1CCCCC1,-17% (inactive)
5,C/C=C(/C)C(=O)O[C@H]1CC(C)(C)C[C@H]2C3=CCC4[C@@]5(C)CC[C@H](O[C@@H]6O[C@H](C(=O)O)[C@@H](O[C@@H]7O[C@H](CO)[C@H](O)[C@H](O)[C@H]7O[C@@H]7O[C@H](CO)[C@@H](O)[C@H](O)[C@H]7O)[C@H](O)[C@H]6O[C@@H]6O[C@@H](C)[C@H](O)[C@@H](O)[C@H]6O)C(C)(C)C5CC[C@@]4(C)[C@]3(C)[C@@H](OC(C)=O)[C@@H](O)[C@@]12COC(C)=O (stereo not given in full),97.7% (active)
6,C[C@@H]1CN([C@H](C)CO)C(=O)Cc2cc(NS(=O)(=O)c3ccc(Cl)cc3)ccc2O[C@@H]1CN(C)C,-10.8% (inactive)
7,O=c1c2ccccc2c(-c2ccccc2)nn1Cc1ccccc1,9.85% (inactive)
8,COc1ccc(NC(=O)Nc2ccc3c(c2)CC(=O)N([C@H](C)CO)C[C@H](C)[C@H](CN(C)Cc2ccncc2)O3)cc1,32.2% (inactive)
9,CC(C)NC(=O)Nc1ccc2c(c1)C(=O)N([C@H](C)CO)C[C@H](C)[C@@H](CN(C)CC1CCCCC1)OCCCC[C@@H](C)O2,-21.5% (inactive)
10,CCC/C=C/C(=O)OC1C(O)C23C(O)OC4(CCC5C6(C)CCC(OC7OC(C(=O)O)C(O)C(OC8OC(CO)C(O)C(O)C8OC8OC(C)C(O)C(O)C8OC8OCC(O)C(O)C8O)C7OC7OC(CO)C(O)C(O)C7O)C(C)(C)C6CCC5(C)C4(C)CC2OC(C)=O)C3CC1(C)C (stereo not given),104% (active)
11,CCC(=O)O[C@]1(C(=O)CCl)[C@@H](C)CC2C3CCC4=CC(=O)C=C[C@]4(C)[C@@]3(F)[C@@H](O)C[C@@]21C (stereo not given in full),79.4% (active)
12,Cc1ccc2nc(C)c3c(c2c1)N(c1ccccc1)CC3,34.9% (inactive)
13,Cc1ccc(NC(=O)C2C3C=CC(C3)C2C(=O)O)cc1 (stereo not given),-27.3% (inactive)
14,Cc1noc(C)c1NC(=O)Nc1ccc2c(c1)C(=O)N([C@H](C)CO)C[C@H](C)[C@H](CN(C)Cc1ccncc1)OCCCC[C@@H](C)O2,0.0543% (inactive)
15,NC(=S)c1cnn2c(C(F)(F)F)cc(C(F)(F)F)nc12,-19.5% (inactive)
16,C[C@@H]1CN([C@H](C)CO)C(=O)Cc2cc(NS(=O)(=O)c3ccc(Cl)cc3)ccc2O[C@H]1CN(C)S(=O)(=O)c1cccs1,-21.8% (inactive)
17,C1=C(c2cccs2)CC(c2cccs2)=NN=C1c1cccs1,-1.01% (inactive)
18,CCOc1cc(/C=C2\SCOC2=O)ccc1O,-11.1% (inactive)
19,Cc1ccc(-n2nnnc2-c2cnn(-c3ccccc3)c2C)cc1,88.7% (active)
20,S=c1nc2c(cnn2-c2ccccc2)c(Nc2ccccc2)[nH]1,-7.49% (inactive)
21,C[C@@H]1CN([C@@H](C)CO)C(=O)c2cccc(NC(=O)c3nc4ccccc4s3)c2O[C@@H]1CN(C)Cc1ccc(Cl)c(Cl)c1,-17.7% (inactive)
22,C[C@H]1CN([C@@H](C)CO)C(=O)Cc2cc(N(C)C)ccc2O[C@@H]1CN(C)Cc1ccc(-c2ccccc2)cc1,33.2% (inactive)
23,CC(C)NC(=O)N(C)C[C@H]1Oc2c(NS(=O)(=O)c3ccc(Cl)cc3)cccc2C(=O)N([C@@H](C)CO)C[C@H]1C,3.77% (inactive)
24,CNC[C@H]1Oc2ccc(NS(=O)(=O)c3ccc(F)cc3)cc2CC(=O)N([C@H](C)CO)C[C@H]1C,-2.19% (inactive)

row,SMILES,inhibition
1,CC1(C)CC[C@@]2(C(=O)O)C(C1)C1=CCC3[C@@]4(C)CC[C@H](O)C(C)(C)C4CC[C@@]3(C)[C@]1(C)C[C@H]2O (stereo not given in full),-24.6% (inactive)
2,Cc1ccc(S(=O)(=O)Nc2cccc3c2O[C@@H](CN(C)S(=O)(=O)c2c(C)noc2C)[C@@H](C)CN([C@H](C)CO)C3=O)cc1,-7.42% (inactive)
3,C[C@H]1CN([C@@H](C)CO)C(=O)Cc2cc(NS(=O)(=O)c3ccc(F)cc3)ccc2O[C@H]1CN(C)Cc1ccc(C(F)(F)F)cc1,30.1% (inactive)
4,O=C(CSc1nnc2n1CCCN2)c1ccccc1,-28.2% (inactive)
5,C/C=C(/C)C(=O)O[C@H]1CC(C)(C)C[C@H]2C3=CCC4[C@@]5(C)CC[C@H](O[C@@H]6O[C@H](C(=O)O)[C@@H](O[C@@H]7O[C@H](CO)[C@H](O)[C@H](O)[C@H]7O[C@@H]7O[C@H](CO)[C@@H](O)[C@H](O)[C@H]7O)[C@H](O)[C@H]6O[C@@H]6O[C@@H](C)[C@H](O)[C@@H](O)[C@H]6O)C(C)(C)C5CC[C@@]4(C)[C@]3(C)[C@@H](O)[C@@H](O)[C@@]12CO (stereo not given in full),99.7% (active)
6,CC(=O)Nc1nc2ccccc2s1,-52.3% (inactive)
7,COc1ccc(NC(=O)Nc2ccc3c(c2)C(=O)N([C@@H](C)CO)C[C@H](C)[C@H](CN(C)CC2CCCCC2)O3)cc1,-5.89% (inactive)
8,C=CC1(C)C=C2CCC3C(C)(C)C(O[C@@H]4O[C@@H](CO)[C@H](O)[C@H]4O)CCC3(C)C2CC1O[C@@H]1O[C@H](C)[C@@H](OC)[C@H](O)[C@H]1O (stereo not given in full),-27.2% (inactive)
9,COc1ccc(NC(=O)Nc2ccc3c(c2)CC(=O)N([C@H](C)CO)C[C@H](C)[C@H](CN(C)S(=O)(=O)c2ccc(OC)cc2)O3)cc1,15.7% (inactive)
10,COc1ccc(NC(=O)N(C)C[C@H]2Oc3c(NC(=O)NC(C)C)cccc3C(=O)N([C@@H](C)CO)C[C@H]2C)cc1,-18.8% (inactive)
11,Cc1ccc2nc(Nc3ccccc3)cc(C)c2c1,72.3% (active)
12,CCCN(C)C[C@@H]1OCCCC[C@@H](C)Oc2ccc(NC(=O)CCCN(C)C)cc2C(=O)N([C@H](C)CO)C[C@@H]1C,-7.4% (inactive)
13,CC(C)(C)c1ccc(Cn2c(=N)n(CC(=O)O)c3ccccc32)cc1,-5.52% (inactive)
14,COc1ccc(S(=O)(=O)N(C)C[C@H]2Oc3ccc(NC(=O)C4CC4)cc3CC(=O)N([C@@H](C)CO)C[C@@H]2C)cc1,-32.4% (inactive)
15,COc1ccc(NC(=S)SC)cc1OC,-54.6% (inactive)
16,CC1(C)C2CC[C@]3(C)C(C(=O)C=C4[C@@H]5C[C@@](C)(C(=O)O)CC[C@]5(C)CC[C@]43C)[C@@]2(C)CC[C@@H]1O (stereo not given in full),66.5% (active)
17,C[C@H](CO)N1C[C@H](C)[C@H](CN(C)C(=O)Nc2ccc(C(F)(F)F)cc2)Oc2ccc(N(C)C)cc2CC1=O,-27.1% (inactive)
18,C[C@@H]1CCCCO[C@H](CN(C)S(=O)(=O)c2ccc(Cl)cc2)[C@@H](C)CN([C@H](C)CO)C(=O)c2cc(NC(=O)Nc3ccc4c(c3)OCO4)ccc2O1,-3.15% (inactive)
19,O=C(O)c1c(Br)c(Br)c(Br)c(Br)c1-c1c2ccc(=O)cc-2oc2cc(O)ccc12,-5.58% (inactive)
20,C=C1C2=CC(=O)O[C@@H](c3ccoc3)[C@]2(C)CCC1[C@@]1(C)C=CC(=O)C(C)(C)[C@@H]1CC(=O)OC (stereo not given in full),-0.584% (inactive)
21,CC(C)(C)c1ccc(-c2[nH]nc(NC(=O)c3ccccc3Cl)c2Br)cc1,25.9% (inactive)
22,Oc1c(Cl)cc(Cl)c(Cl)c1Cc1c(O)c(Cl)cc(Cl)c1Cl,102% (active)
23,CCCN(C)C[C@H]1OCCCC[C@@H](C)Oc2ccc(N(C)C)cc2C(=O)N([C@H](C)CO)C[C@@H]1C,-12.9% (inactive)
24,COc1c2c(cc3occ(-c4ccc5c(c4)OCO5)c(=O)c13)OC(C)(C)C=C2,79.6% (active)

row,SMILES,inhibition
1,C[C@H]1CN([C@@H](C)CO)C(=O)Cc2cc(NS(C)(=O)=O)ccc2O[C@@H]1CN(C)CC1CC1,70.7% (active)
2,CC(C)NC(=O)N(C)C[C@H]1Oc2c(NS(=O)(=O)c3cccs3)cccc2C(=O)N([C@H](C)CO)C[C@H]1C,-35.4% (inactive)
3,COc1ccc(S(=O)(=O)Nc2cccc3c2O[C@H](CN(C)C(=O)NC(C)C)[C@H](C)CN([C@H](C)CO)C3=O)cc1,4.9% (inactive)
4,Cc1cc(C(=O)Nc2cccc3c2O[C@@H](CN(C)Cc2ccncc2)[C@@H](C)CN([C@@H](C)CO)C3=O)n(C)n1,-8.53% (inactive)
5,COCc1nc2c([nH]1)C(c1ccccc1COc1ccc(Cl)cc1)C(C#N)=C(N)O2 (stereo not given),-16.6% (inactive)
6,C=C1C(=O)OC2/C=C(\C)CC3C=C(CC/C=C(\C)CCC12)C(=O)O3 (stereo not given),39.9% (inactive)
7,C[C@@H]1CN([C@H](C)CO)C(=O)Cc2cc(NC(=O)C3CCCCC3)ccc2O[C@@H]1CN(C)S(C)(=O)=O,-14.6% (inactive)
8,C[C@H]1CN([C@@H](C)CO)C(=O)Cc2cc(NC(=O)C3CC3)ccc2O[C@H]1CN(C)S(=O)(=O)c1ccc(Cl)cc1,30.4% (inactive)
9,Cc1ccc(S(=O)(=O)N(C)C[C@@H]2Oc3ccc(NS(=O)(=O)c4cn(C)cn4)cc3C(=O)N([C@@H](C)CO)C[C@H]2C)cc1,-8.67% (inactive)
10,C[C@@H]1CCCCO[C@H](CN(C)C(=O)NC2CCCCC2)[C@@H](C)CN([C@H](C)CO)C(=O)c2cc(NC(=O)CCC(F)(F)F)ccc2O1,20.6% (inactive)
11,O=C(OC1=CC(=O)c2cccc3cccc1c23)c1ccccc1,-20.2% (inactive)
12,Cc1onc(-c2c(Cl)cccc2Cl)c1C(=O)N=S(C)(C)=O,-19% (inactive)
13,COc1ccc(NC(=O)Nc2cccc3c2O[C@H](CN(C)Cc2ccc(Cl)c(Cl)c2)[C@H](C)CN([C@@H](C)CO)C3=O)cc1,51.9% (inactive)
14,C[C@H]1CN([C@@H](C)CO)C(=O)Cc2cc(NS(=O)(=O)c3cn(C)cn3)ccc2O[C@@H]1CN(C)C(=O)Nc1ccc2c(c1)OCO2,2.02% (inactive)
15,O=C(NCCN1CCCCC1)Nc1cccc(Cl)c1,20.6% (inactive)
16,C[C@@H]1CN([C@H](C)CO)C(=O)Cc2cc(NS(C)(=O)=O)ccc2O[C@H]1CN(C)S(=O)(=O)c1ccccc1,-3.98% (inactive)
17,Cc1ccc(S(=O)(=O)N(C)C[C@H]2Oc3c(NC(=O)C4CC4)cccc3C(=O)N([C@@H](C)CO)C[C@@H]2C)cc1,28.4% (inactive)
18,CC(C)NC(=O)N(C)C[C@@H]1Oc2ccc(NC(=O)C3CCCCC3)cc2CC(=O)N([C@H](C)CO)C[C@@H]1C,-27.5% (inactive)
19,C[C@@H]1CC[C@]2(C(=O)O)CC[C@]3(C)C(=CCC4[C@@]5(C)CC[C@H](O)[C@](C)(C(=O)O)C5CC[C@]43C)C2[C@]1(C)O (stereo not given in full),-18.2% (inactive)
20,Cc1noc(C)c1NC(=O)Nc1ccc2c(c1)CC(=O)N([C@H](C)CO)C[C@@H](C)[C@@H](CN(C)S(=O)(=O)c1ccc(Cl)cc1)O2,-13.6% (inactive)
21,C[C@H](CO)N1C[C@H](C)[C@H](CN(C)Cc2ccc3c(c2)OCO3)Oc2c(cccc2N(C)C)C1=O,-27.6% (inactive)
22,C[C@H]1CN([C@@H](C)CO)C(=O)c2cccc(NC(=O)Nc3ccccc3)c2O[C@H]1CN(C)S(=O)(=O)c1ccc(Cl)cc1,108% (active)
